Screening results from PubChem BioAssay.
M1 PAM – potentiates human M1 receptor response to acetylcholine. P11229. CHO-K1 hM1, Fluo-8 calcium fluorescence, ACh EC20; 0% = ACh EC20, 100% = maximal ACh. activation, % at 3 µM. hit rate 0.088% among 360,000; in the data active = activation above about 19%, passing the limit was not always enough
M4 ag – CHRM4 agonism in calcium assay; CHO-K1 hM4/Gqi5, Fluo-8 calcium fluorescence; vehicle 0%, full acetylcholine response 100%; activation, % at 3 µM; hit rate 0.14% among 360,000; AID 624127;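 active = activation above the run mean over all test wells plus 3 SD, cut at about 32% in these data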;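 note: peak over basal fluorescence ratio per well then scaled between controls; 0% = DMSO wells and 100% = acetylcholine at EC100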
Target sequence (P08173 whole entry, looked up): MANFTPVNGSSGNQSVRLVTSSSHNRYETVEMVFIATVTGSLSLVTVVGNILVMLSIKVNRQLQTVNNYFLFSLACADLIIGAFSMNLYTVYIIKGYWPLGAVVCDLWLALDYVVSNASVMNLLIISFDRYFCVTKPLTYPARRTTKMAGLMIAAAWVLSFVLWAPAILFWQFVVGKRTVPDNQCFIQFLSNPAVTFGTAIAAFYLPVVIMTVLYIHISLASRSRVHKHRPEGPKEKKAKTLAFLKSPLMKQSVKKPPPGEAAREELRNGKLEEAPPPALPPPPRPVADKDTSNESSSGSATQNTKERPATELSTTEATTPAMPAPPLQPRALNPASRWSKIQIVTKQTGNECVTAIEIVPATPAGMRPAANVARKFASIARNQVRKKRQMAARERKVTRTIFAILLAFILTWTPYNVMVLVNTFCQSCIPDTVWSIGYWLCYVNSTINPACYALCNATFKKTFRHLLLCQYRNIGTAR
M4 PAM – potentiates acetylcholine response at human M4 receptor | CHO-K1 hM4/Gqi5, Fluo-8 calcium fluorescence, ACh EC20; 0% = ACh EC20, 100% = maximal ACh | P08173 | hit rate 0.4% among 360,000 | activation, % at 3 µM;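 active = activation above its plate's cutoff, the mean activation of sample wells plus 3 SD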
CHRM1 antagonist – antagonists of human M1 muscarinic receptor. hit rate 1.3% among 360,000. CHO-K1 hM1, Fluo-8 calcium fluorescence, ACh EC80 antagonist. P11229. inhibition, % at 3 µM;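 active = percent inhibition above its own plate's cutoff, namely the mean of that plate's compound wells plus 3 SD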;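 note: peak over basal fluorescence ratio during 140 s after agonist addition; 0% = ACh EC80 plus DMSO and 100% = DMSO alone without agonist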
CHRM4 antagonist – antagonists of human muscarinic M4 receptor (CHRM4); CHO-hM4 cells, ACh EC80, Fluo-8 calcium fluorescence; inhibition, % at 3 µM; hit rate 0.73% among 360,000;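 active = inhibition above its plate's cutoff, the mean inhibition of sample wells plus 3 SD, cut at about 27% in these data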;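 note: 0% = acetylcholine EC80 with DMSO and 100% = DMSO without agonist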
CHRM1 agonist – agonists of human M1 muscarinic receptor; P11229; hit rate 0.33% among 360,000; CHO-K1 hM1, Fluo-8 calcium fluorescence, agonist mode; 0% DMSO, 100% acetylcholine EC100; activation, % at 3 µM;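 active = activation above the run's mean compound activation plus 3 SD, cut at about 16% in these data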;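 note: peak over basal fluorescence ratio within a 140 s kinetic read after compound addition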
* = called active by the depositor; x = no result given. Sampled rows, rich in hits. Any-hit rate of the full collection: about 2.2%.

SMILES	M1 PAM	M4 ag	M4 PAM	CHRM1 antagonist	CHRM4 antagonist	CHRM1 agonist
Cc1cc(C(=O)COC(=O)c2n[nH]c3ccccc23)c(C)n1C	9	3	3	-13	1	-2
Fc1ccc(CN2CCCN(Cc3nc(-c4ccc5c(c4)OCO5)no3)CC2)cc1	-6	4	-12	-2	9	-12
O=S(=O)(c1ccc(F)cc1)c1snnc1-c1ccccc1	-5	-2	-2	-8	3	-13
Cc1c(C(c2ccc(N(C)C)cc2)c2c(C)n(C)n(-c3ccccc3)c2=O)c(=O)n(-c2ccccc2)n1C	2	1	13	-10	-10	-10
O=C(CC(NC(=O)OCc1ccccc1)C(=O)O)OCc1ccccc1 (stereo not given)	5	1	-1	1	4	-3
O=C1C=CC2(C=C1)O[C@H](Cc1ccccc1)[C@@H](Cc1ccccc1)O2	7	2	-7	-7	62*	0
CCOC(=O)C(C(=O)OCC)c1cc(Br)c2noc3c2c1C(=O)c1ccccc1-3	2	8	-6	35*	54*	8
Nc1cc(N)nc(SCC(=O)Nc2ccc3c(c2)OCO3)n1	8	0	-4	-4	6	-3
CSc1ccccc1NC(=O)CSCc1nc2sc(C)c(C)c2c(=O)[nH]1	-2	1	-2	6	8	-6
CCCCCCCCNc1ncnc2ccccc12	-11	9	-19	29*	27*	-2
C=C1SC(Nc2c(C)cc(C)cc2C)=NC12CCCCC2	-25	-1	-15	68*	26	-7
C[N+](C)(C)CCNC(=O)c1ccccc1	x	1	23*	x	-7	x
CN1CCN(c2nc3c(c(=O)[nH]c(=O)n3C)n2CCSc2nc3ccccc3s2)CC1	-7	1	1	-4	-16	18*
CCCCSCCCNC(=O)c1ccc2c(c1)N(CC)C(=O)c1ccccc1S2=O (stereo not given)	1	1	-7	-12	1	-10
Cc1ccc(S(=O)(=O)N2C(=O)CCC2C(=O)O/N=C(\N)c2ccccc2)cc1 (stereo not given)	19	1	-1	-9	3	18*
CCC(C)NC(=S)N1CCN(Cc2ccc3c(c2)OCO3)CC1 (stereo not given)	18	1	5	-12	-2	-12
CCOc1ccccc1N1CCN(C(=O)c2cc(S(=O)(=O)N3CCCCC3)ccc2C)CC1	-16	21	-4	31*	5	-2
CCCCNS(=O)(=O)c1ccc(NC(=O)Cc2ccccc2[N+](=O)[O-])cc1	-3	4	1	3	0	-8
CC(=O)C1=C(C)OC(N)=C(C#N)C1c1cc2cccc(C)c2nc1Cl (stereo not given)	5	1	8	1	5	-5
CCOC(=O)C1=C(COC(=O)/C=C/c2ccc(OC)cc2)NC(=O)NC1C (stereo not given)	7	8	-1	-13	-14	2
CCOC(=O)c1ccc(S(=O)(=O)n2c(=O)oc3ccccc32)cc1	-23	18	-11	31*	12	0
CN(C)c1ccc(C=Cc2nccc3ccccc23)cc1	-36	36*	-17	41*	23	27*
CCCNC(=O)C1CCN(S(=O)(=O)c2cccc3nonc23)CC1	11	0	1	-1	13	-3
CC1c2cc3c(cc2CCN1C(=O)c1ccc(C(F)(F)F)cc1)OCCCO3 (stereo not given)	-23	5	-13	34*	-5	-5
CCn1c(C)c(C)c2cc(C(=O)NCCc3ccco3)ccc21	19	1	18*	-6	1	3
SMILES	M1 PAM	M4 ag	M4 PAM	CHRM1 antagonist	CHRM4 antagonist	CHRM1 agonist
CC(C)CC(=O)Nc1ccccc1N1CCN(C(=O)c2ccccc2)CC1	-9	-1	2	19	-6	-1
CCOC(=O)CN1C(=O)Nc2ccc(Br)cc2C1c1ccccc1 (stereo not given)	-22	1	-20	50*	19	-6
CCOC(=O)N1CCN(CC(O)COc2ccccc2C(C)C)CC1 (stereo not given)	-5	2	1	-2	-1	20*
C[C@@H](O)Cc1cn(CC(=O)NCCCCCCCCCCC(=O)N2CCNCC2)nn1	3	1	5	6	4	-14
Cc1sc2ncnc(NC3CCN(Cc4ccccc4)CC3)c2c1C	-23	11	-18	43*	19	-6
CC(C)(C)NC(=O)c1nc2ccccc2s1	-7	0	-2	9	6	-3
O=[N+]([O-])c1ccc(N/N=C/c2c[nH]c3ccccc23)cc1	-7	17	-10	34*	21	14
COc1ccc(C(O)(CCc2ccccc2)CCN2CCCCC2)cc1 (stereo not given)	-33	2	-14	84*	1	-13
O=C1[C@@H](Oc2ccccc2)[C@@H](c2cnc3ccccc3c2)N1c1ccccc1	-20	2	-6	30*	-18	-10
COc1cc(C(C)=O)ccc1OCCN1CCC(Cc2ccccc2)CC1	-24	2	-13	45*	6	-1
O=C(CN(CCc1ccccc1)S(=O)(=O)c1ccc(Cl)cc1)N/N=C/c1ccc2c(c1)OCO2	6	0	5	-7	-23	-5
CCc1ccc2oc(-c3ccc(OC)cc3)cc(=Nc3c(C)n(C)n(-c4ccccc4)c3=O)c2c1	-22	7	-7	47*	-19	-5
O=C(COc1cccc(Cl)c1)NNC(=S)Nc1ccccc1	6	1	-1	-8	1	-6
COc1cccc(S(=O)(=O)N(C)C[C@@H]2Oc3ncc(C#CCN(C)C)cc3C(=O)N([C@H](C)CO)C[C@H]2C)c1	-31	3	-9	49*	11	-10
CCN(CC)Cc1cc(CCNC(=O)c2ccc(Cl)cc2)ccc1O	-10	1	2	6	-9	-7
CN(C)c1ccc(/C=N/n2c(-c3cccnc3)n[nH]c2=S)cc1	9	1	2	-5	3	4
CC1CCN(C(C)C(=O)Nc2ccc(S(=O)(=O)N3CCCC3)cc2)CC1 (stereo not given)	-30	2	-16	101*	78*	-9
Cc1cccc(N2C(=O)CC(N3CCN(Cc4ccc5c(c4)OCO5)CC3)C2=O)c1 (stereo not given)	-13	1	6	35*	-1	-6
COc1ccc(-c2cn(CC3CCCCC3)nn2)cc1	6	4	9	-6	0	-2
